Source: PubChem BioAssay (Tox21)
Inconclusive results are not listed. Where a call stands in place of a potency, no number is given. Active and inactive are the calls of the source. The call rests on the fitted dose curve. Where a SMILES comes first, the peptide text is derived from it. [ ]: non-standard residue; d: D form. pGlu = O=C1CC[C@@H](C(=O)O)N1

Test: qHTS assay to identify small molecule agonists of the progesterone receptor (PR) signaling pathway - cell viability counter screen (AID 1346799); further: nearly all actives have a fitted effect of over 45% in size
Conditions: PR-UAS-bla HEK293T viability, CellTiter-Glo luminescence, 16 h; series mostly up to 92.4 µM
Source text: National Center for Advancing Translational Sciences [NCATS]
NIH Chemical Genomics Center [NCGC]
U.S. Environmental Protection Agency [EPA]
National Institutes of Environmental Health Sciences [NIEHS]
National Toxicology Program [NTP]
U.S. Food and Drug Administration [FDA]
Progesterone receptor (PR), a nuclear hormone receptor, plays an important role in development, metabolic homeostasis and reproduction. It is activated by the steroid hormone progesterone. Endocrine disrupting chemicals (EDCs) and their interactions with steroid hormone receptors like PR causes disruption of normal endocrine function. To identify the compounds that stimulate PR signaling, a PR-UAS-bla GripTite cell line i.e. PR-UAS-bla HEK293T (Invitrogen, Carlsbad, CA, USA) containing a beta-lactamase reporter gene under the control of an UAS response element was used to screen Tox21 10K compound library. The cytotoxicity of the Tox21 compound library against the PR-bla cell line was tested in parallel by measuring the cell viability using CellTiter-Glo assay in the same wells.
Tox21 Assay Protocol Summary:
PR-UAS-bla HEK293T cells were dispensed at 3,000 cells/5 uL of assay medium containing 2% charcoal stripped FBS per well into black wall/clear-bottom 1536-well plates using a Multidrop Combi (ThermoFisher Scientific, Waltham, MA) dispenser. After the assay plates were incubated at a 37C and 5% CO2 for 6 hr, 23 nL of compounds dissolved in DMSO, positive controls or DMSO only was transferred to the assay plate by a Pintool station (Kalypsys, San Diego, CA). The plates were incubated at 37C and 5% CO2 for 16 hr. Then 1 uL of LiveBLAzer B/G FRET substrate was added using a Flying Reagent Dispenser (FRD, Aurora Discovery, San Diego, CA), the plates were incubated at room temperature for 2 hours, and fluorescence intensity was measured by an Envision plate reader (PerkinElmer, Shelton, CT). For cell viability readout that measures cytotoxicity, 4 uL/well of CellTiter-Glo reagent was added into the assay plates using a FRD. After 30 min incubation at room temperature, the luminescence intensity in the plates was measured using a ViewLux (PerkinElmer) plate reader.
Potency means the concentration at half of the fitted maximal effect.

Compound | Potency
CC(C)c1ccc2ncccc2c1 | inactive
CC1=CCC(O)(C(C)C)CC1 (stereo not given) | inactive
CCCc1ncc(C[n+]2ccccc2C)c(N)n1 | inactive
CCCCOCCOC(=O)CCCCCCCCC(=O)OCCOCCCC | inactive
CC(C)(C)C(=O)c1ccccc1 | inactive
O=S(=O)(O)c1cccc2c(S(=O)(=O)O)cccc12 | inactive
COc1ccc2cc1Oc1cc3c(cc1OC)CC[N+](C)(C)[C@H]3Cc1ccc(cc1)Oc1c(OC)c(OC)cc3c1[C@@H](C2)[N+](C)(C)CC3 | inactive
Cc1cccc(C)c1NC(=O)CC12CCCN1CCC2 | inactive
CC(C)(CCC(=O)O)C(=O)O | inactive
COc1cc2c(cc1OC)-c1cc3ccc(OC)c(OC)c3c[n+]1CC2 | inactive
C=C(C)C(=O)OCC(O)CO (stereo not given) | inactive
CCNC(=O)[C@@H]1CCCN1C(=O)[C@H](CCCN=C(N)N)NC(=O)[C@H](CC(C)C)NC(=O)CNC(=O)[C@H](Cc1ccc(O)cc1)NC(=O)[C@H](CO)NC(=O)[C@H](Cc1c[nH]c2ccccc12)NC(=O)[C@H](Cc1cnc[nH]1)NC(=O)[C@@H]1CCC(=O)N1 ([pGlu]HWSYGLRP-NHEt) | inactive
CCCCc1nc(Cl)c(CO)n1Cc1ccc(-c2ccccc2-c2nn[nH]n2)cc1 | inactive
CCCCCCCCN1CCCC1=O | inactive
COc1cc(C(=O)OC(COCCC(C)C)CN2CCOCC2)cc(OC)c1OC (stereo not given) | inactive
CCOC(=O)c1ccccc1 | inactive
O=S(=O)(O)c1cc(O)c(O)c(S(=O)(=O)O)c1 | inactive
Cc1c(N)c(=O)n(-c2ccccc2)n1C | inactive
O=C(O)CCSCCC(=O)O | inactive
C=CC(C)(CCC=C(C)C)OC(=O)CC (stereo not given) | inactive

Compound | Potency
CN(C)CCN(C)CCN(C)C | inactive
Cc1ccccc1N=C(N)N=C(N)N | inactive
CC(C)[C@H]1CC[C@@H](C)CC1=O | inactive
O=C(O)CCCC[P+](c1ccccc1)(c1ccccc1)c1ccccc1 | inactive
CCCC(C)C(=O)OCC (stereo not given) | inactive
NC(=O)Cc1cccc2ccccc12 | inactive
CC1=CC(=O)[C@H]2C[C@@H]1C2(C)C | inactive
CCN(Cc1ccccc1)c1ccccc1 | 67.8 µM (active)
O=CN(CCO)CCO | inactive
CCCCCCCCCCCCSC | inactive
CC1=C(C/C=C(\C)CCC[C@H](C)CCC[C@H](C)CCCC(C)C)C(=O)c2ccccc2C1=O | inactive
CCC(C)(CCCC(C)C)OC(C)=O (stereo not given) | inactive
CC(C)(C)c1ccc(-c2ccc(C(C)(C)C)cc2)cc1 | inactive
CC(N)C12CC3CC(CC(C3)C1)C2 (stereo not given) | inactive
Nc1ccn([C@@H]2O[C@H](CO)[C@@H](O)C2O)c(=O)n1 (stereo not given in full) | inactive
CN1CC(=O)N/C1=N/C(=O)Nc1cccc(Cl)c1 | inactive
O=S(=O)(O)c1cccc(S(=O)(=O)O)c1 | inactive
OCCCCCO | inactive
C=COCC1CCC(COC=C)CC1 (stereo not given) | inactive
COc1c(N2CCNC(C)C2)c(F)cc2c(=O)c(C(=O)O)cn(C3CC3)c12 (stereo not given) | inactive
